According to article PMC4336329 (PLoS ONE, 2015):
Hit rate of the full screen: of about 310,000 compounds, about 14,000 (4.5%) showed an effect of 50% or more. The effect is printed as a negative number. The list comes from a sample in which strong results are over-represented; it also holds similar structures and randomly drawn compounds.

Target: human ether-à-go-go-related gene (hERG) potassium channel (human, UniProt Q12809)
Assay: primary screen, population patch clamp on CHO cells stably expressing hERG; higher = less effect of the substance
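Further: peak tail current of the secondary pulse compared with the same well before compound.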

human ether-à-go-go-related gene (hERG) potassium channel, sequence (Q12809 whole entry, looked up): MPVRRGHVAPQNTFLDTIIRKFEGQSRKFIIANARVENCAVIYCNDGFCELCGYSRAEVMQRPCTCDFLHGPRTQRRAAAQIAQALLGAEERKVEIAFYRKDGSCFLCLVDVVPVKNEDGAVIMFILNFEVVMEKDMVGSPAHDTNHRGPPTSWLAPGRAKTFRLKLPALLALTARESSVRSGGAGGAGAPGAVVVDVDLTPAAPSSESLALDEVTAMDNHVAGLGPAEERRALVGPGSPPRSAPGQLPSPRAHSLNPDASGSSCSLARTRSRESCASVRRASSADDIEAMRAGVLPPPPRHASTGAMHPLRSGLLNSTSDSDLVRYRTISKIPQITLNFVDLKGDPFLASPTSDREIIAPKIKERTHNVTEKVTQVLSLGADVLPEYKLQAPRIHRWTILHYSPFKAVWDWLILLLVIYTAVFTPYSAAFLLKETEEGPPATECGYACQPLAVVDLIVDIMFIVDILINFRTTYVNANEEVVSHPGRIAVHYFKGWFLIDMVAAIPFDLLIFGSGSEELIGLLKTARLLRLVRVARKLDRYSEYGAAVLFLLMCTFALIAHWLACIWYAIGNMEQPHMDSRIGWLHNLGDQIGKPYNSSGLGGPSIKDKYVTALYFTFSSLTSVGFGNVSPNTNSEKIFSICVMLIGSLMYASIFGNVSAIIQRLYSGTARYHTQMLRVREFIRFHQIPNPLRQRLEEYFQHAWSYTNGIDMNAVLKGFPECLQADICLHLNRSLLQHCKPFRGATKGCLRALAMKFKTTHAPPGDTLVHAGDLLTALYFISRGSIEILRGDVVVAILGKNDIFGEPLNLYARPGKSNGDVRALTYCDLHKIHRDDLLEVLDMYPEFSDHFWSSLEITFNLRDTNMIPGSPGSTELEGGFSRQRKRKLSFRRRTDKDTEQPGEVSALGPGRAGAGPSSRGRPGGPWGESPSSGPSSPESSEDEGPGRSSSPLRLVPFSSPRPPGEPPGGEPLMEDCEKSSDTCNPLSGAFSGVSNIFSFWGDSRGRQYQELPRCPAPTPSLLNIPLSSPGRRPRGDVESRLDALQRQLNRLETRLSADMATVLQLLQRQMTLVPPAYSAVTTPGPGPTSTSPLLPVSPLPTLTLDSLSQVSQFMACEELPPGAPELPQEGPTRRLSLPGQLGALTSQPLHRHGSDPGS

Compound | hERG current change (%, negative = inhibition) at 10uM
CCC(C(=O)Nc1ccc(C(=O)O)cc1NC(=O)C(CC)c1ccccc1)c1ccccc1 (stereo not shown) | 9.71%
CC1(C)Cc2c(sc3c2c(=N)n(Cc2ccco2)c(=O)n3Cc2ccccc2)CO1 | -12.5%
CCCn1cc(SCC(=O)NCC2CCCO2)c2ccccc21 (stereo not shown) | 4.17%
O=C(OCCN=C1NS(=O)(=O)c2ccccc21)c1ccncc1 | -1.44%
CCC(C)(C)C1CCC(=NNC(=O)c2ccoc2C)CC1 (stereo not shown) | 6.38%
CCOC(=O)N1CCN(C(=O)c2cc(COc3ccc(F)cc3F)on2)CC1 | -17.1%
CCC(C)Sc1cc(-c2nc3ccc(C)cn3c2NCc2ccccc2)ccc1OC.O=C(O)C(F)(F)F (stereo not shown) | -1.12%
COC(=O)c1ccc(OCC2c3cc(OC)c(OC)cc3CCN2C(=O)C2CC2)cc1 (stereo not shown) | -56.3%
Cc1cc(=O)n2nc(N3CCCC(C(=O)N4CCN(C)CC4)C3)sc2n1 (stereo not shown) | -7.39%
COc1cc(/C=N/O)ccc1Oc1ccc([N+](=O)[O-])cc1[N+](=O)[O-] | -45.9%
Cc1ccnc(SCc2cn3c(C)cc(C)nc3n2)n1 | -3.93%
CCN(CC)c1ccc(NC(=O)CN2CCN(CC(=O)Nc3ccc(OC)cc3)CC2)cc1 | -74.9%
Cc1cccc(COc2ccc(/C=C3/C(=O)N(C)C(=S)N3C)cc2)c1 | 15.7%
CCOC(=O)N1CCN(S(=O)(=O)/C=C/c2ccccc2)CC1 | -17.5%
Cc1ccc(Cl)cc1NC(=O)CN1CCN(C(=O)C2CCCO2)CC1 (stereo not shown) | -29.8%
COc1ccccc1-n1c(SCC(=O)NC2CCS(=O)(=O)C2)nc2cc([N+](=O)[O-])ccc21 (stereo not shown) | -16.2%
CC(C)CCN1CCN(Cc2ccsc2)CC1CCO (stereo not shown) | -6.33%
CC1CCN(C(=O)COc2ccc3ccccc3c2Br)CC1 | 11.8%
CCN1CCN(S(=O)(=O)c2ccc(C)c([N+](=O)[O-])c2)CC1 | -0.352%
Cc1csc(NC(=O)c2ccc(Cl)cc2[N+](=O)[O-])n1 | -64.8%
COc1ccc(-c2csc(N(CCCN(C)C)C(=O)c3ccccc3C)n2)cc1.Cl | -75.1%
CSc1ccc(C(=O)C2CCCN(C(=O)c3ccc4c(c3)OCO4)C2)cc1 (stereo not shown) | -34%
COc1ccc2oc(C(=O)N(C)Cc3ccc(OC(F)F)cc3)c(C)c2c1 | -53.8%
COc1ccc(-c2csc(NC(=O)CSc3nc(C)nc4sc(C(=O)O)c(C)c34)n2)cc1 | 11.9%
Cc1ccc(CN2CCN(C3CCCC3)C(CCO)C2)s1 (stereo not shown) | -22.4%
